Screening data: PubChem, several laboratories
proKLK7 act: proKLK7 (human) activation, primary screen; P49862; activation, % at 7 µM; AID 652039; 370,000 tested, 0.9% active; purified proKLK7, EDANS-DABCYL substrate fluorescence; 100% is mature enzyme control, 0% vehicle;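 active = activation above the mean of all tested compounds plus 3 SD, computed per campaign excluding outliers beyond control limits, cut at about 13% in these data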
Target sequence (P49862 whole entry, looked up): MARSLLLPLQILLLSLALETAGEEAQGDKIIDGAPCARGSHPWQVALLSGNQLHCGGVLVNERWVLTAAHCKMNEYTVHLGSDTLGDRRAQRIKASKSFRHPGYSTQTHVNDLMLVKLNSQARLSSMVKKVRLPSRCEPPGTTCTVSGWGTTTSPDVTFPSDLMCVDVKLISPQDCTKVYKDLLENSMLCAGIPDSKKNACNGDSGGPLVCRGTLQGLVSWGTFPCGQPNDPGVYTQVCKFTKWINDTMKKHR
ADAM10 inh: ADAM10 inhibition, QFRET primary screen; recombinant ADAM10, EDANS/DABCYL FRET peptide cleavage, 3 h; inhibition, % at 7 µM; O14672; 370,000 tested, 0.62% active; AID 720582;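 active = inhibition above a per-campaign cutoff equal to the mean of compounds falling between control-based bounds plus 3 SD, cut at about 20% in these data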;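 note: 0% = DMSO wells while the 100% control is not disclosed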
ADAM17 inh: ADAM17 inhibition, QFRET primary screen; recombinant ADAM17, EDANS/DABCYL FRET peptide cleavage; AID 720648; 370,000 tested, 0.83% active; P78536; inhibition, % at 6.95 µM;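 active = inhibition above the mean of compounds lying between control limits plus 3 SD, set per campaign, cut at about 8.5% in these data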;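 note: 0% = DMSO-only wells as the low control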
FGF22 binding: shifts melting point of recombinant human FGF22 | recombinant FGF22 thermal shift, SYPRO orange fluorescence; percent of sucrose octasulfate shift, DMSO zero | activity (Tm shift, normalised), % at 9.99 µM | Q9HCT0 | 340,000 tested, 1.5% active;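 active = mean Tm shift, scaled 0 neutral to 100 positive control, at about 1.3% or above, every replicate too, limit read from the data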
Target sequence (Q9HCT0 whole entry, looked up): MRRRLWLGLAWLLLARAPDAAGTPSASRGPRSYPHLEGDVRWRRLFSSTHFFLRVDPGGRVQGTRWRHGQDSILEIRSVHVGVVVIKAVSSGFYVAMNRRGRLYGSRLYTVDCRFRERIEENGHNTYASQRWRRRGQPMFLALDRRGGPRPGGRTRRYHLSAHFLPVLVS
Ecoli rRNA inh: inhibitors of bacterial rRNA selective over humanized ribosomes; E. coli WT GFP vs humanized-ribosome RFP mutants, fluorescence, 24 h; hits give low values; DMSO median 0, no signal -100; GFP signal change (wild-type ribosome), % (concentration not given with the values); 350,000 tested, 1.6% active; AID 720706;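 active = significant combined selectivity score with lowered wild-type GFP, culture density cut under 30%, mutant RFP and density less affected; inactive = any of these conditions unmet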
* hit, by the source's call. In the library only some 3.8% were active in any assay of this set; here they are far more common.

Results for CCCCCCCCCCCCCCCC[n+]1ccc(/C=N/O)cc1 ?
proKLK7 act: 0.2; ADAM10 inh: 18.1; ADAM17 inh: 0.9; FGF22 binding: 0.0; Ecoli rRNA inh: -37.1*

Results for CCOc1ccc(N2C(=O)CC(Sc3nc(O)c(CC)c(=O)[nH]3)C2=O)cc1 (centres undefined) ?
proKLK7 act: 0.1; ADAM10 inh: -3.6; ADAM17 inh: -2.2; FGF22 binding: -0.2; Ecoli rRNA inh: -39.1*

How did CCCCNC(=O)C1(C)CCCCN1C(=O)c1csnn1 (centres undefined) do in these assays?
proKLK7 act: -0.4; ADAM10 inh: 7.7; ADAM17 inh: 0.8; FGF22 binding: 43.9*; Ecoli rRNA inh: 4.6

How did COc1ccc(CCNC(=O)c2ccc3nc4cc(Cl)ccc4c(=O)n3c2)cc1OC do in these assays?
proKLK7 act: -0.8; ADAM10 inh: -178.1; ADAM17 inh: -67.4; FGF22 binding: -0.2; Ecoli rRNA inh: -0.1

Results for O=C(NC1=NCCS1)c1ccccc1OCc1ccccc1Cl ?
proKLK7 act: 0.5; ADAM10 inh: -2.3; ADAM17 inh: 0.4; FGF22 binding: 43.9*; Ecoli rRNA inh: 1.9

What do the screens show for `C[C@@H]1C(=O)N[C@@H](c2cccc(Cl)c2)CC=CC[C@H](C)Oc2ccccc2C(=O)N1C` (mixture of isomers)?
Ecoli rRNA inh: -1.1

What do the screens show for `CN(C)CC#Cc1cccc(-c2nc(C(=O)N[C@@H]3CCN(Cc4ccccc4)C3)cc3c2[C@@H](CCO)N(S(=O)C(C)(C)C)C3)c1` (some centres undefined)?
FGF22 binding: -0.7

Results for COc1cc(OC)c(C(=O)C=Cc2ccc(OC)c(OC)c2)c(OC)c1 ?
proKLK7 act: 0.1; ADAM10 inh: 2.5; ADAM17 inh: 2.1; FGF22 binding: 0.0; Ecoli rRNA inh: -10.7*

Results for CCC(=O)N1CCCCN2[C@@H](CO)[C@@H](c3ccc(C#Cc4ccccc4F)cc3)[C@@H]2C1 ?
FGF22 binding: 0.8; Ecoli rRNA inh: -7.8

Results for CCN(CC)c1ccc(C(=O)NNC(=O)CCl)cc1 ?
proKLK7 act: 0.3; ADAM10 inh: -7.8; ADAM17 inh: 0.7; FGF22 binding: 44.2*; Ecoli rRNA inh: -8.1

Results for COc1ccc(OCC(=O)Nc2ccc(NC(=O)c3ccco3)cc2)cc1 ?
proKLK7 act: 0.5; ADAM10 inh: 6.0; ADAM17 inh: -0.2

Results for NC(=O)NC(c1ccccc1)c1ccccc1 ?
proKLK7 act: -0.3; ADAM10 inh: 6.0; ADAM17 inh: -7.6; FGF22 binding: 0.1; Ecoli rRNA inh: 7.3

How did CN(C(=O)COc1ncnc2sccc12)c1ccccc1 do in these assays?
proKLK7 act: -0.6; ADAM10 inh: -4.0; ADAM17 inh: -8.3; FGF22 binding: 43.3*

What do the screens show for `COC(=O)Cc1csc(NC(=O)CSc2nnc3ccccn23)n1`?
proKLK7 act: 0.3; ADAM10 inh: -0.6; ADAM17 inh: -2.5; FGF22 binding: 44.1*

How did CSCCC(NS(=O)(=O)c1ccc2ccccc2c1)C(=O)O (centres undefined) do in these assays?
proKLK7 act: -0.7; ADAM10 inh: 7.2; ADAM17 inh: 3.8

How did CCOc1cc(C(=O)N=c2sccn2C)ccc1OC(F)F do in these assays?
proKLK7 act: 0.8; ADAM10 inh: -0.9; ADAM17 inh: 1.1; FGF22 binding: -0.1; Ecoli rRNA inh: -26.2*

What do the screens show for `CC1(C)CC(=O)C2=C(C1)N(CCN1CCOCC1)C1=C(C(=O)CC(C)(C)C1)C2c1ccc(Cl)cc1`?
proKLK7 act: -4.8; ADAM10 inh: -232.1; ADAM17 inh: -64.6; FGF22 binding: -0.3; Ecoli rRNA inh: 3.9

How did CC(=O)N1[C@@H]2Cn3c(ccc(C4=CCCC4)c3=O)[C@H]1[C@@H](C(=O)NC1CCCC1)[C@@H]2CO do in these assays?
Ecoli rRNA inh: -0.6

How did COc1ccc(NC(=O)/C=C/c2ccc(OC(F)F)cc2)cn1 do in these assays?
proKLK7 act: 0.2; ADAM10 inh: 8.0; ADAM17 inh: 1.1; FGF22 binding: -0.3; Ecoli rRNA inh: -5.3

How did O=[N+]([O-])c1ccccc1CNC(Cc1ccccc1)c1ccccc1 (centres undefined) do in these assays?
proKLK7 act: -0.2; ADAM10 inh: -6.2; ADAM17 inh: -4.3; FGF22 binding: 0.2; Ecoli rRNA inh: -30.1*

Results for Cc1cccc(NC(=O)c2ncn3c2C(=O)N(C)CC3)c1 ?
proKLK7 act: 0.2; ADAM10 inh: 1.3; ADAM17 inh: 1.7; FGF22 binding: 43.3*; Ecoli rRNA inh: -19.1

Results for C[C@H](CO)N1C[C@H](C)[C@H](CN(C)S(=O)(=O)c2cccs2)OCCCC[C@H](C)Oc2ccc(NC(=O)NC3CCCCC3)cc2C1=O ?
FGF22 binding: 0.1; Ecoli rRNA inh: -1.5

Results for Cc1cc(C)cc(NC(=O)Nc2cc(S(=O)(=O)N(C)C)ccc2C)c1 ?
proKLK7 act: -0.5; ADAM10 inh: 3.3; ADAM17 inh: -2.8; FGF22 binding: 0.1; Ecoli rRNA inh: -23.1*

Results for Clc1cccc(Cl)c1CON/C=N/c1ncnc2sccc12 ?
proKLK7 act: 0.1; ADAM10 inh: 5.4; ADAM17 inh: 3.3

Results for Cc1cc(N)n2ncc(-c3ccc(Cl)cc3)c2n1 ?
proKLK7 act: -0.1; ADAM10 inh: -160.4; ADAM17 inh: -38.5

Results for CCC(=O)Nc1ccc2c(c1)C(=O)N(C)C[C@@H](OC)[C@H](C)CN(C(=O)COC)[C@@H](C)CO2 ?
FGF22 binding: 0.1; Ecoli rRNA inh: 3.3

How did C[C@@H]1CN([C@@H](C)CO)C(=O)c2cccc(NC(=O)Nc3ccc(C(F)(F)F)cc3)c2O[C@@H]1CN(C)C do in these assays?
FGF22 binding: 0.1; Ecoli rRNA inh: 2.8

Results for Cc1c(NC(=O)CN2CCC(C(N)=O)CC2)cccc1[N+](=O)[O-] ?
proKLK7 act: 0.6; ADAM10 inh: -2.3; ADAM17 inh: -0.8; FGF22 binding: 43.0*; Ecoli rRNA inh: 14.5

What do the screens show for `c1ccc(Nc2ccccc2Nc2ccccn2)nc1`?
proKLK7 act: -0.1; ADAM10 inh: -11.8; ADAM17 inh: -4.8; FGF22 binding: 0.1; Ecoli rRNA inh: 90.0

Results for COc1ccccc1OCCNC(=O)c1ccc(S(=O)(=O)N(C)C)cc1 ?
proKLK7 act: 0.6; ADAM10 inh: -7.0; ADAM17 inh: -1.4; FGF22 binding: 0.0; Ecoli rRNA inh: -18.0*

Results for Cc1ccc(Cl)cc1N1CCN(C(=O)Cc2cn(C)c3ccccc23)CC1 ?
proKLK7 act: 0.8; ADAM10 inh: 0.2; ADAM17 inh: 0.5

How did COc1ccc2c3c([nH]c2c1)[C@H](CO)N(Cc1ccccn1)CC31CN(C(C)=O)C1 do in these assays?
FGF22 binding: -0.1; Ecoli rRNA inh: 4.3
